This is an account of results in ChEMBL document CHEMBL3988442, “University of Dundee, Small-Polar-MMV Screening Library” (2021).

Assay [1] deals with T1, Aspartate--tRNA(Asp/Asn) ligase (Mycobacterium tuberculosis (strain ATCC 25618 / H37Rv)) (UniProt P9WFW3).
T1 sequence (whole entry): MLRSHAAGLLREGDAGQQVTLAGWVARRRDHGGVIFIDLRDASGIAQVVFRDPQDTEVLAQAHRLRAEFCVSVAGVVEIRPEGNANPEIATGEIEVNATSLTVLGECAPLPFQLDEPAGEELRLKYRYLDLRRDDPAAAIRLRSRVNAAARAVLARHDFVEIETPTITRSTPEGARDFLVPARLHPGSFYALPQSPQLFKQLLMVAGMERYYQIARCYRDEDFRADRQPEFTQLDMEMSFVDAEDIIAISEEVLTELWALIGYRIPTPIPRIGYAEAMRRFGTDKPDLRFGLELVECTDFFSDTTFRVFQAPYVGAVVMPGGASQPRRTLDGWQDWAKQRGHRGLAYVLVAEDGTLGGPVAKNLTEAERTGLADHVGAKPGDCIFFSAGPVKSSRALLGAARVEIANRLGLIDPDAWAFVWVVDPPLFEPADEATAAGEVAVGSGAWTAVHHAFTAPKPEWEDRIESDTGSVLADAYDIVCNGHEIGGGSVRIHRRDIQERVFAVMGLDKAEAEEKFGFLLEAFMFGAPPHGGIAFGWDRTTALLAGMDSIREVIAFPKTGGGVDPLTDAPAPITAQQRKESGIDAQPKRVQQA
The assay is described as follows: Assay for Asp RNA synthetase-1 from Mycobacterium tuberculosis. The assay is classed as functional. Also noted: scale not given: direction of the effect not stated beside the values. To be noted: 30 µM.

Assay [2] deals with Shiga toxin 2 (Escherichia coli O157:H7) (UniProt P09385+P09386). Kind of assay: E. coli 0.157:H7 Shiga Toxin SOP - stx2 screening assay. The class given is functional. Also noted: scale not given: direction of the effect not stated beside the values. The settings on record: 30 µM.

In the case of `CCN1CCN(C2CCN(Cc3nc4ccccc4o3)CC2)C1=O`, the Percent Effect in assay [1] came to 12.7%; in assay [2], 21.6%.
Take `CN(Cc1ccsc1)C(=O)Nc1ccc(S(=O)(=O)N(C)C)cc1`: the Percent Effect is 0.428% in assay [1] and -3.75% in assay [2].
For `COc1ccc(OC)c(C(C)Nc2nc3c(C)nn(C)c3c(=O)n2C)c1` (stereo not given), in that order: 4.76% and -69.5%.
As for `CC(C)COC(C)C(=O)N1CCN(S(C)(=O)=O)CC1` (stereo not given), the Percent Effect in assay [1] is -6.93%; in assay [2], -2.13%.
For `Cn1ccc(C(=O)N2CCC(Cc3cccc4cccnc34)C2)n1` (stereo not given), in that order: -7.19% and 15.7%.
For `O=c1cc(CN2CCCC(CCc3c(F)cccc3F)C2)[nH]c(=O)[nH]1` (stereo not given) the same measures were 3.07% and -12.7%.
Regarding `CCOCCNc1nc(C2CCCC2)nc2c1cnn2C`, the Percent Effect in assay [1] came out at 5.12%; in assay [2] it was 1.57%.
For `COc1ccc(CCNC(=O)C2CCC(Cn3cnnn3)CC2)cc1` (stereo not given), in that order: -2.03% and -4.05%.
As for `CCN(Cc1ccco1)C(=O)Nc1cc(C(F)(F)F)c[nH]c1=O`, the Percent Effect in assay [1] stood at 3.71%; in assay [2] it was 34.2%.
On to `O=C(c1cnccn1)N1CCOCC2(CCN(C3CCOCC3)C2)C1` (stereo not given), for which the Percent Effect in assay [1] was 3.28%; in assay [2] it was -36.9%.
Consider `COCCNC(=O)[C@H]1CN(Cc2nccs2)C[C@H]2OCC[C@@H]12`, for which the Percent Effect in assay [1] was -4.08%; in assay [2] it was 1.98%.
On to `Cc1noc(C(C)C)c1C(=O)N1CCOCC1CC(=O)c1ccco1` (stereo not given), for which the figures for the Percent Effect in assay [1] and in assay [2] were 2.61% and -4.27%, respectively.
As for `Cc1n[nH]c(C)c1-c1cnc(CC2CCN(C)C2)cn1` (stereo not given), the Percent Effect in assay [1] is -0.897%; in assay [2] it was -18.2%.
For `COc1cnc(N2CCC(Oc3ccccc3OC)(C(=O)O)CC2)nc1`, in that order: -1.16% and -0.671%.
`COc1ccc(C)cc1CSCCn1nc2ccccn2c1=O`: the Percent Effect in assay [1] was -3.83%; in assay [2], 6.71%.
`Cc1nn(C)c(C)c1CC(=O)N1CCCC(n2cccn2)C1` (stereo not given): the Percent Effect was -4.75% in assay [1] and 20.6% in assay [2].
For `CC(=O)N1CCC2(CC1)CC[C@@]1(C(=O)N(C)C)CN(S(C)(=O)=O)C[C@@H]21` the same measures were -1.99% and -10.1%.
Take `CCn1nccc1CNC(=O)NC1CCCCC1`: the Percent Effect in assay [1] is 11.6%; in assay [2], -68.7%.
For `O=C(c1csc(Br)c1)N1CCCC(n2ccnc2)C1` (stereo not given), the Percent Effect is -1.27% in assay [1] and -53.5% in assay [2].
For `Cc1ccc([C@@H]2CN(S(=O)(=O)N(C)C)C[C@H]2N(C)C)cc1` the same measures were 2.81% and 5.3%.
For `CCN1CCC2(CC1)CC(NC(=O)N(C)C)c1cc(C)ccc12` (stereo not given), the Percent Effect is 2.85% in assay [1] and -28.6% in assay [2].
For `CCc1ccc(CNC(=O)N2CCN(Cc3cc(C)no3)CC2)s1` the same measures were 12% and 27%.
For `Cc1noc2nc(C3CCN(CC4=CCCOC4)CC3)cc(C(F)F)c12` the same measures were 12.2% and -23.1%.
For `Cc1cnc(CN2CCOC(CNc3cccnn3)C2)cn1` (stereo not given), in that order: -2.97% and 6.13%.
In the case of `CN(C)C(=O)N1CCn2nc(CNC(=O)CCC(F)(F)F)cc2C1`, the Percent Effect in assay [1] was 2.12%; in assay [2], -7.2%.
`O=C(COc1ccc(C(F)(F)F)cc1)NS(=O)(=O)c1cccnc1`: the Percent Effect is 6.95% in assay [1] and 15% in assay [2].
For `Cc1nc(C(C)(C)NC(=O)Nc2ccccc2)no1` the same measures were 0.805% and -0.789%.
For `CC(C)c1nn(C)c(N(C)C)c1CNCC(O)c1ccccc1F` (stereo not given) the same measures were -7.16% and -23.3%.
`O=C1CCC(C(=O)NCc2nncn2-c2ccccc2)CN1` (stereo not given): the Percent Effect in assay [1] came out at 3.33%; in assay [2], 4.47%.
For `Cn1cnnc1S(=O)(=O)C1CCN(S(=O)(=O)c2ccc(F)c(Cl)c2)CC1` the same measures were 2.04% and -2.86%.
For `Cc1nnc(NCC2(c3ccccc3)CC2)c(C#N)c1C` the same measures were 1.73% and 15.4%.
Turning to `Cn1ncc2c(=O)[nH]c(CN3CCCC3CC3CCCCC3)nc21` (stereo not given), the Percent Effect in assay [1] is -3.06%; in assay [2], 22.5%.
In the case of `NC(=O)CN1CCCN(C(=O)c2ccn(-c3ccccc3)n2)CC1`, the Percent Effect in assay [1] is -2.4%; in assay [2], 6%.
For `CCc1n[nH]c(C2CN(C(=O)Cn3ccccc3=O)CCO2)n1` (stereo not given) the same measures were 0.8% and -58%.
Take `CN(C)S(=O)(=O)N1CC[C@@H]2CN(Cc3cnn(C)c3)C[C@@H]2C1`: the Percent Effect in assay [1] was 6.22%; in assay [2], -8.71%.
`CC(C)c1nn(C)c(N(C)C)c1CNCc1ccccc1CN(C)C`: the Percent Effect in assay [1] was -0.745%; in assay [2] it was 23.7%.
For `OC[C@H]1CC[C@]2(CC1)CN(Cc1ccccc1F)Cc1ccccc1O2` the same measures were -2.81% and 20.1%.
Consider `O=C(c1ccc2c(c1)CCCC2)N1CCOCC1c1ncon1` (stereo not given), for which the Percent Effect in assay [1] was -2.09%; in assay [2], 0.194%.
For `Cc1cc(C)c(CNC(=O)N(C)CC2CCCCO2)c(=O)[nH]1` (stereo not given) the same measures were 2.7% and 28.8%.
For `Cc1cc(F)cc(S(=O)(=O)NCCCN2CCC(O)CC2)c1`, the Percent Effect in assay [1] was 4.04%; in assay [2], -67.2%.
For `CC1CCN(CCNC(=O)C2CCN(S(N)(=O)=O)CC2)CC1`, in that order: 1.78% and 0.821%.
Turning to `Cc1cc(CN2CCN(C(=O)C(C)C)[C@@H]3CS(=O)(=O)C[C@@H]32)ccc1F`, the Percent Effect in assay [1] was 2.51%; in assay [2], -10.2%.
For `Cc1nn(C)c(Cl)c1CNCc1cccnc1N1CCN(C)CC1` the same measures were -1.56% and -1.67%.
For `CCn1ccnc1CN1CCC(N(C)Cc2ncc(C)o2)C1` (stereo not given) the same measures were -4.45% and -39.6%.
For `c1cnn(-c2ccc(CN3CCOC(Cn4cncn4)C3)cc2)c1` (stereo not given) the same measures were 4.05% and 9.62%.
`COCc1ccccc1C(=O)NCCCN1CCCC1C(=O)N(C)C` (stereo not given): the Percent Effect in assay [1] was 5.84%; in assay [2] it was -26.7%.
As to `CNS(=O)(=O)Cc1ccc(CNC(=O)Nc2cn[nH]c2)cc1`, the Percent Effect in assay [1] is -0.228%; in assay [2], -4.62%.
With `Cc1[nH]ncc1CCCNC(=O)Nc1ccc(C#N)cc1`, the results for the Percent Effect in assay [1] and in assay [2] were 0.993% and -61.3%, respectively.
For `Cc1cc(-c2nnn(CCC(N)=O)n2)ccc1F`, in that order: -0.912% and -20.8%.
Turning to `O=C(CCc1cc2n(n1)CCN(Cc1ncc[nH]1)C2)N1CCCC1`, the Percent Effect is -0.827% in assay [1] and -2% in assay [2].
